Records with an inconclusive call do not appear. Active and inactive are the calls of the source. Unless noted, calls come from the whole dose curve; as a rule, active = well fitted curve in the direction sought with a large enough effect in the repeat runs; inconclusive = weak or mixed curves; inactive = no such curve, though single readings can be large; an effect the other way counts as inactive or inconclusive.
Assays:
[1] = target: Thyrotropin receptor (Homo sapiens) (UniProt P16473); assay: qHTS assay to identify small molecule antagonists of the thyroid stimulating hormone receptor (TSHR) signaling pathway (AID 1259385; calls by dose curve; note: nearly all actives have a fitted effect of over 20% in size)
How it was run: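 TSHR-HEK293 cells were plated and held 18 h at 37C/5% CO2, then given compound plus Ro20-1724 and stimulated with TSH at 1.5 ng/mL final. After 30 min at room temperature, cAMP was detected with cAMP-d2/anti-cAMP-cryptate (1 h) by fluorescence.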

[2] = qHTS assay to identify small molecule agonists of the estrogen receptor alpha (ER-alpha) signaling pathway in the presence of an antagonist - cell viability counter screen (AID 1259386);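 note: series mostly up to about 92 µM; cells exposed to compounds for 22 h at 37 °C before the viability read; nearly all actives have a fitted effect of over 30% in size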
How it was run: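 Cell viability in VM7Luc4E2 cells (endogenous full-length ER-alpha) measured by CellTiter-Fluor fluorescence in the same wells as the luciferase screen. Cells pre-cultured 5 days in charcoal-stripped serum, then treated 22 h with compounds at 15 concentrations plus 10.0nM ICI-182,780.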

[3] = target: Progesterone receptor (Homo sapiens) (UniProt P06401); assay: qHTS assay to identify small molecule agonists of the progesterone receptor (PR) signaling pathway (AID 1346784; calls by dose curve; note: nearly all actives have a fitted effect of over 30% in size)
How it was run: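 PR-UAS-bla HEK 293T cells (beta-lactamase reporter under UAS) in 2% charcoal-stripped FBS, dosed with 23 nL compound after 6 hr, incubated 16hr at 37C. LiveBLAzer B/G FRET substrate added, fluorescence read after 2 hours.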

[4] = target: Progesterone receptor (Homo sapiens) (UniProt P06401); assay: qHTS assay to identify small molecule antagonists of the progesterone receptor (PR) signaling pathway (AID 1346795; active = well fitted inhibition curve with a large enough effect in the signal ratio in the repeat runs, not every such curve was filed as active; the % refers to the signal ratio; note: potency is the fitted concentration of half-maximal effect)
How it was run: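 PR-UAS-bla HEK293T cells with beta-lactamase reporter under UAS control, in 2% charcoal-stripped FBS, treated with compounds plus 1 nM promegestone (R5020, final) for 16 hr at 37C. Read-out: FRET beta-lactamase substrate fluorescence after 2 hr at room temperature.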

[5] = qHTS assay to identify small molecule antagonists of the progesterone receptor (PR) signaling pathway - cell viability counter screen (AID 1346798); note: series mostly up to about 92 µM; nearly all actives have a fitted effect of over 50% in size
How it was run: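 PR-UAS-bla HEK293T cells, 3,000/well in 2% charcoal-stripped FBS medium, dosed with compounds plus R5020 agonist and incubated 16 h at 37C. Viability then measured in the same wells by CellTiter-Glo luminescence after 30 min at RT.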

[6] = qHTS assay to identify small molecule agonists of the progesterone receptor (PR) signaling pathway - cell viability counter screen (AID 1346799; calls by dose curve; note: nearly all actives have a fitted effect of over 45% in size)
How it was run: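 Counter screen in the PR-UAS-bla HEK293T wells (2% charcoal-stripped FBS, 16 h compound exposure at 37 C) after the bla read. CellTiter-Glo added, 30 min at room temperature, luminescence read as cell viability.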

[7] = qHTS assay to identify small molecule antagonists of the TGF-beta/Smad signaling pathway - cell viability counter screen (AID 1346824); note: nearly all actives have a fitted effect of over 50% in size
How it was run: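 SBE-bla HEK 293T cells were plated overnight at 37 C, then given compounds in DMSO plus TGF-beta1 (added as 0.25 ng/mL solution) for 5 hr. After the bla read, CellTiter-Glo was added to the same wells and luminescence read after 30 min at room temperature.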

[8] = qHTS assay to identify small molecule agonists of the TGF-beta/Smad signaling pathway - cell viability counter screen (AID 1346829); note: top concentration of the series differs between compounds; nearly all actives have a fitted effect of over 45% in size
How it was run: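 Compound-treated SBE-bla HEK 293T cells (5 hr, 37 C) were assessed for viability with CellTiter-Glo in parallel with the reporter read.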

[9] = target: Thyrotropin-releasing hormone receptor (Homo sapiens) (UniProt P34981); assay: qHTS assay to identify small molecule antagonists of the thyrotropin-releasing hormone receptor (TRHR) signaling pathway (AID 1346877; active = well fitted inhibition curve with a large enough effect in the repeat runs, not every such curve was filed as active; note: series mostly up to about 51 µM)
How it was run: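 TRHR-expressing HEK293 cells loaded with calcium dye for 2 h at 37 C; compounds pre-incubated 5 min at room temperature before TRH challenge at 1 nM final. Intracellular calcium fluorescence read kinetically for 3 min; 15 concentrations in triplicate.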

[10] = target: Thyrotropin-releasing hormone receptor (Homo sapiens) (UniProt P34981); assay: qHTS assay to identify small molecule agonists of the thyrotropin-releasing hormone receptor (TRHR) signaling pathway (AID 1346891; calls by dose curve; note: series mostly up to about 58 µM)
How it was run: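 HEK293 cells expressing TRHR plated 18 h at 37 C/5% CO2, calcium dye-loaded 2 h at 37 C, then compound added (agonist mode); kinetic calcium fluorescence read 3 min at 1 s intervals; 15 concentrations in triplicate.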

[11] = Human pregnane X receptor (PXR) small molecule agonists, qHTS cell viability counter screen (AID 1346977); note: nearly all actives have a fitted effect of over 50% in size
How it was run: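 PXR-Luc HepG2 cells (2,000/well, 5% charcoal-stripped FBS) preincubated 5 hr, then exposed to compounds 24 hr at 37 C. Viability read in the same wells by CellTiter-Fluor fluorescence, reagent added at 23 hr, 1 hr incubation.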

[12] = Caspase-3/7 induction in HepG2 cells by small molecules, qHTS assay (AID 1346978); note: nearly all actives have a fitted effect of over 15% in size
How it was run: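 Wild-type HepG2 cells (2,000/well) were settled 5 h at 37 C, 5% CO2, then exposed to compounds in DMSO for 17 h. Caspase-3/7 activity was read by luminescence 30 min after adding Caspase-Glo 3/7 reagent at room temperature.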

[13] = Caspase-3/7 induction in CHO-K1 cells by small molecules, qHTS assay (AID 1346980); note: nearly all actives have a fitted effect of over 15% in size
How it was run: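 Wild-type cells were seeded at 1,500 per well and settled 5 hr at 37 C, 5% CO2, then exposed to DMSO-dissolved compounds for 17 hr. Caspase-Glo 3/7 reagent was added, and luminescence was read after 30min at room temperature.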

[14] = Caspase-3/7 induction in HepG2 cells by small molecules, qHTS cell viability counter screen (AID 1346981); note: series mostly up to about 92 µM; nearly all actives have a fitted effect of over 30% in size
How it was run: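 Wild-type HepG2 cells, 2,000/well, settled 5 hr at 37 C, 5% CO2 before compound addition. Viability read by CellTiter-Fluor fluorescence, reagent added after 16 hr compound exposure, then 1 hr at 37C, in the same wells as the caspase read.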

[15] = target: Nuclear receptor subfamily 1 group I member 2 (Homo sapiens) (UniProt O75469); assay: Human pregnane X receptor (PXR) small molecule agonists, qHTS assay (AID 1346982); note: nearly all actives have a fitted effect of over 35% in size; note: potency is the fitted concentration of half-maximal effect
How it was run: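 PXR-Luc HepG2 reporter cells (CYP3A4-driven luciferase) in 5% charcoal-stripped FBS medium, plated 5 h before compound addition, then treated 24 h at 37C. Luciferase read by ONE-Glo luminescence after 30 min at room temperature.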

[16] = qHTS assay to identify small molecule agonists of the TGF-beta/Smad signaling pathway (AID 1346859; active = well fitted activation curve with a large enough effect in the signal ratio in the repeat runs, not every such curve was filed as active; the % refers to the signal ratio; note: series mostly up to about 77 µM)
How it was run: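 SBE-bla HEK293T cells plated overnight, then compound exposure for 5 h at 37 C. Beta-lactamase reporter read with LiveBLAzer B/G FRET substrate after 2 h at room temperature, fluorescence at 405 nm excitation, 460/530 nm emission.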

[17] = target: Nuclear receptor subfamily 1 group I member 2 (Rattus norvegicus) (UniProt Q9R1A7); assay: Rat pregnane X receptor (rPXR) activation by small molecules, qHTS assay (AID 1346983); details: rPXR luciferase reporter cells, One-Glo luminescence, 24 h; max activation: stronger effect = higher value; note: nearly all actives have a fitted effect of over 20% in size
How it was run: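 Cell-based rPXR luciferase reporter assay, 2,000 cells per well, rested 5hr at 37 C before compound addition in DMSO, then 24 hr at 37 C. One-Glo reagent was added and luminescence read after 30 min at room temperature.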

[18] = target: Nuclear receptor subfamily 1 group I member 2 (Homo sapiens) (UniProt O75469); assay: CYP3A4 induction through human pregnane X receptor (PXR) by small molecules, qHTS assay (AID 1346984); note: nearly all actives have a fitted effect of over 40% in size
How it was run: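 DPX-2 HepG2 cells carrying a PXR response element and CYP3A4-promoter luciferase construct, treated with compounds 24 hr at 37C. Then P450-Glo CYP3A4 Luciferin-IPA substrate (3uM final) for 3 hr at 37C, One-Glo added, luminescence read.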

[19] = target: Nuclear receptor subfamily 1 group I member 2 (Homo sapiens) (UniProt O75469); assay: Human pregnane X receptor (PXR) activation by small molecules, qHTS assay (AID 1346985); note: nearly all actives have a fitted effect of over 40% in size
How it was run: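 DPX-2 cells (HepG2 co-transfected with a PXR response element and a CYP3A4-promoter luciferase construct) were seeded at 2,000 per well, rested 5 hr at 37C, then exposed to DMSO-dissolved compounds for 24 hr. Activation was read as luciferase luminescence.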

[20] = Caspase-3/7 induction in CHO-K1 cells by small molecules, qHTS cell viability counter screen (AID 1346979); note: nearly all actives have a fitted effect of over 35% in size
How it was run: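 Wild-type CHO-K1 cells (1,500/well) treated with compound after 5 h plating; after 16 h at 37C, viability read as CellTiter-Fluor fluorescence following 1 h reagent incubation, in the same wells as the caspase read.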
% is set by controls: 0 for no effect and ±100 for the full control effect.

Sequence of Nuclear receptor subfamily 1 group I member 2 (Homo sapiens) (O75469 whole entry, looked up): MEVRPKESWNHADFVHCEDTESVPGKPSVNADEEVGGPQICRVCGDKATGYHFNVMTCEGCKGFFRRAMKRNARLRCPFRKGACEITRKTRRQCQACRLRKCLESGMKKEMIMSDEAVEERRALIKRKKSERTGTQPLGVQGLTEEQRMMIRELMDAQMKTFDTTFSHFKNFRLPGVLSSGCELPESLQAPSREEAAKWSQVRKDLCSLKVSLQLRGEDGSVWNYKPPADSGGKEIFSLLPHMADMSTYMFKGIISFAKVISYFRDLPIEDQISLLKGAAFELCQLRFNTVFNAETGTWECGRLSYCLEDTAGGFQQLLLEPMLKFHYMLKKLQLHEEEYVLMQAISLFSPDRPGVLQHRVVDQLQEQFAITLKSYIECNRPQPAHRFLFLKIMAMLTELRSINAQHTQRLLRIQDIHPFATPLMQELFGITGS
Sequence of Thyrotropin receptor (Homo sapiens) (P16473 whole entry, looked up): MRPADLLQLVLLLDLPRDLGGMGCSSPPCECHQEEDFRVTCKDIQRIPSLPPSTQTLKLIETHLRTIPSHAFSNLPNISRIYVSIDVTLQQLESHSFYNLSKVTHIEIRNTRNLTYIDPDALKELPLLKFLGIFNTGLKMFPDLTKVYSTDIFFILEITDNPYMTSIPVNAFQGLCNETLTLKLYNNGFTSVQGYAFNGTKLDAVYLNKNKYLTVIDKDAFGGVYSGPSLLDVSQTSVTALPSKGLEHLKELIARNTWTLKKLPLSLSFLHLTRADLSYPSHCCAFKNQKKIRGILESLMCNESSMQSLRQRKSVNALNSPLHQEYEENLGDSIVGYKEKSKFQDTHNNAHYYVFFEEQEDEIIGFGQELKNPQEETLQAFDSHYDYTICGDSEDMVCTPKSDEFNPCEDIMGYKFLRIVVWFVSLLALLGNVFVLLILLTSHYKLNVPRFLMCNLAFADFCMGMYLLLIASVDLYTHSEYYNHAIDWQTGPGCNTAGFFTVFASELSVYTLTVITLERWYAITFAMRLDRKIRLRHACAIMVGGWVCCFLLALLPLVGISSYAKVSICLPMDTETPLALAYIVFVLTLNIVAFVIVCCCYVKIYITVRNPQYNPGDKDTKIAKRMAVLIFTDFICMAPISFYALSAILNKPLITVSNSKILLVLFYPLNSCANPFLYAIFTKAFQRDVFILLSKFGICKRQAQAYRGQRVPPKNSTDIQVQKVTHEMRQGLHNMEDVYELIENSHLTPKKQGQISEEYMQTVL
Sequence of Progesterone receptor (Homo sapiens) (P06401 whole entry, looked up): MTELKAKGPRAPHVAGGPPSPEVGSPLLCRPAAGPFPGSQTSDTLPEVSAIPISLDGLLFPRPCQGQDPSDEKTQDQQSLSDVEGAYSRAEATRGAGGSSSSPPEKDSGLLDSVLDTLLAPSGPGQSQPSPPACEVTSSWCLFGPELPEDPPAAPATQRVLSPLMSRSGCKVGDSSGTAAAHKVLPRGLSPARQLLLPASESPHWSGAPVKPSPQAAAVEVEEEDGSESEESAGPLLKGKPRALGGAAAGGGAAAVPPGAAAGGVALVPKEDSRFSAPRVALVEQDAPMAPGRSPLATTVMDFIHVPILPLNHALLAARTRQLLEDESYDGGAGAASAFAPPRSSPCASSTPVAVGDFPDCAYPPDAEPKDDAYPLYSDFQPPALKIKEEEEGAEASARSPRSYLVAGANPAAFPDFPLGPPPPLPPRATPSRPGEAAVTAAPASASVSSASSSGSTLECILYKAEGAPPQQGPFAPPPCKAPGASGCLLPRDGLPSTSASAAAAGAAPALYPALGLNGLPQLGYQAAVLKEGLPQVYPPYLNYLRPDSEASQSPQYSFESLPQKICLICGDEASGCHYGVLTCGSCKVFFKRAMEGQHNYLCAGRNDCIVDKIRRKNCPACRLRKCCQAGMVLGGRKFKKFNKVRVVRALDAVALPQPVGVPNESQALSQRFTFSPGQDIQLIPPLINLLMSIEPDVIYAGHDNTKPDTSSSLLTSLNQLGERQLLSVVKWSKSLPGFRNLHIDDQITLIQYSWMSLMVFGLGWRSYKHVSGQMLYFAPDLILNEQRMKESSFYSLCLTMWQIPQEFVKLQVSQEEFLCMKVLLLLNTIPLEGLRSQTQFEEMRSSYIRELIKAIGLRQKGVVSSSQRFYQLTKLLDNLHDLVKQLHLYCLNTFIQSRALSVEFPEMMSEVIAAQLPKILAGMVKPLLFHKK
Sequence of Thyrotropin-releasing hormone receptor (Homo sapiens) (P34981 whole entry, looked up): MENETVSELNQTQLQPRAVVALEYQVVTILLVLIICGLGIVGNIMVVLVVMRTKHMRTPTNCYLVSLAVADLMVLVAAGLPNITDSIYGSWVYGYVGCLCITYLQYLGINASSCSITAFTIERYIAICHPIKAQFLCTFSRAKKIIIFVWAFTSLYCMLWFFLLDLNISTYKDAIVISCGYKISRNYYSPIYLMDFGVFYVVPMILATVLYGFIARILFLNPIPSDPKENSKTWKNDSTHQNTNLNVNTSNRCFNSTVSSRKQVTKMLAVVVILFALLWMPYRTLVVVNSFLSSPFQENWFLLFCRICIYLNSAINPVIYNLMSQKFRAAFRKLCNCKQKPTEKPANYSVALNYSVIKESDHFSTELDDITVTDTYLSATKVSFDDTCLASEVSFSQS
Sequence of Nuclear receptor subfamily 1 group I member 2 (Rattus norvegicus) (Q9R1A7 whole entry, looked up): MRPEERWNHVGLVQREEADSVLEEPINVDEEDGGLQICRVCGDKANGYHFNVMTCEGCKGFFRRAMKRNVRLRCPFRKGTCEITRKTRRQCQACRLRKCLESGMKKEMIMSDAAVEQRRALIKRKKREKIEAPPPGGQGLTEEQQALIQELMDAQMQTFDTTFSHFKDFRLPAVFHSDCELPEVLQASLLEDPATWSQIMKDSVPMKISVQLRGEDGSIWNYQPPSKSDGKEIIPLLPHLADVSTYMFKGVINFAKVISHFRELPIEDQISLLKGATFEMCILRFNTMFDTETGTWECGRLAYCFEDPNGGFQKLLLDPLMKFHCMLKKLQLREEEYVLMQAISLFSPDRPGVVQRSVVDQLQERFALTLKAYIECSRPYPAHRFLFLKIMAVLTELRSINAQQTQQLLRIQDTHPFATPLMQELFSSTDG

CCN1CCN(c2cc3c(cc2F)c(=O)c(C(=O)O)cn3C2CC2)CC1
inactive: Potency [1] | outcome [2] | Potency [3] | Potency [4] | Potency [5] | Potency [6] | outcome [7] | outcome [8] | outcome [9] | outcome [10] | Potency [11] | outcome [12] | outcome [13] | outcome [14] | Potency [15]

Oc1ccc2c(c1)OC[C@@H](N1CCC(O)(c3ccc(F)cc3)CC1)[C@H]2O
active: Potency [4] 10.6 µM | Potency [15] 11.9 µM
inactive: Potency [1] | outcome [2] | Potency [3] | Potency [5] | Potency [6] | outcome [7] | outcome [8] | outcome [16] | outcome [10] | Potency [11] | outcome [12] | outcome [13] | outcome [14]

NC(N)=NS(=O)(=O)c1ccc(N)cc1
inactive: Potency [1] | outcome [2] | Potency [3] | Potency [4] | Potency [5] | Potency [6] | outcome [7] | outcome [8] | outcome [16] | Potency [11] | outcome [12] | outcome [13] | outcome [14] | Potency [15] | max activation [17] -6.55% | Potency [18] | Potency [19]

CSc1ccc(C=O)cc1
inactive: Potency [1] | outcome [2] | Potency [3] | Potency [4] | Potency [5] | Potency [6] | outcome [7] | outcome [8] | outcome [16] | Potency [11] | outcome [12] | Potency [20] | outcome [13] | outcome [14] | Potency [15]

CCCCc1ccc(N)cc1
inactive: Potency [1] | outcome [2] | Potency [3] | Potency [4] | Potency [5] | Potency [6] | outcome [7] | outcome [8] | outcome [16] | Potency [11] | outcome [12] | Potency [20] | outcome [13] | outcome [14] | Potency [15]

N[C@@H](CS)C(=O)O
inactive: Potency [1] | outcome [2] | Potency [3] | Potency [4] | Potency [5] | Potency [6] | outcome [7] | outcome [8] | outcome [16] | Potency [11] | outcome [12] | outcome [13] | outcome [14] | Potency [15]

Nc1ccn(C2CO[C@H](CO)O2)c(=O)n1 (stereo not given in full)
inactive: Potency [1] | outcome [2] | Potency [3] | Potency [4] | Potency [5] | Potency [6] | outcome [7] | outcome [8] | outcome [16] | Potency [11] | outcome [12] | Potency [20] | outcome [13] | outcome [14] | Potency [15]

O=C(O)C1CCC1
inactive: Potency [1] | outcome [2] | Potency [3] | Potency [4] | Potency [5] | Potency [6] | outcome [7] | outcome [8] | outcome [16] | outcome [10] | outcome [12] | Potency [20] | outcome [13] | outcome [14] | Potency [15]

CCCCc1ccc2cccc(S(=O)(=O)O)c2c1
inactive: Potency [1] | outcome [2] | Potency [3] | Potency [4] | Potency [5] | Potency [6] | outcome [7] | outcome [8] | outcome [16] | outcome [12] | Potency [20] | outcome [13] | outcome [14] | Potency [15]

From PubChem BioAssay (Tox21)
